For some assays here: Results with a measured potency or affinity are listed apart. Results filed as inconclusive are left out. This is one part of the list. Calls of active or inactive are those of the source. Unless noted, the rule behind the calls is not given here.
What was measured:
[1] = cytotoxicity in IOSE-T80 ovarian epithelial cells, dose response, selectivity assay for PAX8 inhibitor project, cell-based, cherry-pick (AID 687032;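 active = fitted half-maximal concentration for viability loss no higher than twice the top valid dose, in every repeat run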;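 note: cells exposed to compound for 96 h before reading; 0% = neutral control wells and -100% = 2 µM mitoxantrone kill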)
[2] = non-specific cell cytotoxicity, dose response, cytotoxicity control for PAX8 inhibitor project, plate reader, dry powder samples (AID 743021)
[3] = IOSE-T80 ovarian epithelial cell cytotoxicity, dose response, cytotoxicity control for PAX8 inhibitor project, plate reader, dry powder samples (AID 743045);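 note: 0% = neutral control median and -100% = positive control median; more negative values mean more cell killing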
[4] = inhibitors of CMV-promoter luciferase reporter, dose response, counter-screen for Pax8 inhibitor project, cell-based, HEK293, luminescence, dry powder (AID 743020;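 active = signal-lowering compounds whose fitted half-maximal concentration is at or below twice the top tested dose in every run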;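 note: HEK293 cells stably expressing the CMV luciferase reporter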)
[5] = A2780 ovarian cancer cell cytotoxicity, dose response, cytotoxicity control, plate reader, dry powder samples (AID 743046);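 note: 0% = neutral control wells and -100% = cytotoxic reference compound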
[6] = IGROV1 ovarian cancer cell cytotoxicity, dose response, PAX8 inhibitor project, plate reader, dry powder samples (AID 743043);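 note: more negative means fewer viable cells or more cytotoxicity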
[7] = NIH:OVCAR-3 ovarian cancer cell cytotoxicity, dose response, PAX8 inhibitor project, plate reader, dry powder samples (AID 743044); conditions: max activity: at 35 µM, stronger effect = lower value unless noted
[8] = cytotoxicity in OVCAR8 ovarian cancer cells, dose response, PAX8 project, cell-based, plate reader, dry powder samples (AID 743197)
[9] = DNA binders by acridine orange displacement, dose response, counter-screen for EWS/Fli inhibitor project, biochemical, fluorescence polarization, cherry-pick (AID 720586;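 active = fitted curve reaches a 35% signal fall AC35 below twice the sample's top valid tested dose, actives reach about 48 µM in these data; inactive = the rest, including activity in the rising direction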;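 note: 0% = neutral control median and -100% = 10 µM mitoxantrone control median; lower polarization ratio signals compound binding to DNA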)
[10] = A549 cell cytotoxicity, dose response, cytotoxicity control, plate reader, cherry-pick, antagonist series (AID 743412);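 note: 0% = neutral control wells and -100% = positive control wells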

CN1c2ccc(-c3cccc(C#N)c3)cc2[C@H]2[C@H](CCN2S(=O)(=O)c2ccccc2F)[C@H]1CO
inactive: outcome [1] | outcome [2] | outcome [3]

COc1ccccc1C#Cc1ccc2c(c1)O[C@@H](CN(C)Cc1ccncc1)[C@H](C)CN([C@H](C)CO)S2(=O)=O
inactive: outcome [1] | outcome [4] | outcome [3] | outcome [5]

C[C@@H]1CCCCO[C@H](CN(C)S(=O)(=O)c2ccc(F)cc2)[C@H](C)CN([C@@H](C)CO)C(=O)c2cc(NS(=O)(=O)c3ccc(Cl)cc3)ccc2O1
inactive: outcome [1] | outcome [4] | outcome [6] | max activity [7] -28.2% | outcome [3] | outcome [5] | outcome [8]

C[C@@H]1CN([C@H](C)CO)C(=O)c2cc(NC(=O)Nc3ccc(F)cc3)ccc2O[C@@H](C)CCCCO[C@H]1CN(C)Cc1ccc(C(F)(F)F)cc1
inactive: outcome [1] | outcome [2] | outcome [6] | outcome [3] | outcome [5] | outcome [8]

C[C@H](CO)N1C[C@H](C)[C@H](CN(C)Cc2ccc(C(F)(F)F)cc2)Oc2ccc(NC(=O)CCCCCC(=O)Nc3ccccc3N)cc2CC1=O
inactive: AC35 [9]

O=C(Nc1cccc(F)c1)N1CCCCN2[C@H](CO)[C@@H](c3ccc(C#Cc4ccccc4)cc3)[C@H]2C1
inactive: outcome [1] | outcome [4] | outcome [5] | outcome [8]

C[C@H](CO)N1C[C@H](C)[C@H](CN(C)CC2CCCCC2)Oc2ccc(NC(=O)CCCCCC(=O)Nc3ccccc3N)cc2CC1=O
inactive: AC35 [9]

C[C@@H]1CN([C@@H](C)CO)C(=O)c2cc(NS(=O)(=O)c3ccccc3)ccc2O[C@@H]1CN(C)Cc1ccc(C(=O)Nc2ccccc2N)cc1
inactive: AC35 [9]

CCOc1cc2[nH]c(=S)n(Cc3ccc(C(=O)N4CCN(C)CC4)cc3)c(=O)c2cc1OCC
inactive: AC35 [9]

C#CCN(C[C@@H]1[C@@H](OC(=O)NCc2ccccc2F)[C@@H](OC(=O)NCc2ccccc2F)Cn2c(=O)ccc(=O)n21)S(=O)(=O)c1ccc(C)cc1
inactive: outcome [1] | outcome [2]

COc1ccc(/C=C2\SC(=S)N(CCCC(=O)NC3CCCC3)C2=O)cc1OC
inactive: AC35 [9]

COc1cccc(-c2ccc3c(c2)[C@H]2[C@H](CCN2S(=O)(=O)c2ccccc2F)[C@@H](CO)N3)c1
inactive: outcome [1] | outcome [4] | outcome [2] | outcome [3] | outcome [5]

C[C@@H]1CN([C@@H](C)CO)C(=O)Cc2cc(NC(=O)CCCCCC(=O)Nc3ccccc3N)ccc2O[C@@H]1CN(C)Cc1ccc(C(F)(F)F)cc1
inactive: outcome [1] | outcome [4] | outcome [6] | outcome [3] | outcome [5]

C[C@@H]1CN([C@H](C)CO)C(=O)c2cc(NS(=O)(=O)c3ccc(F)cc3)ccc2O[C@@H](C)CCCCO[C@@H]1CN(C)Cc1ccccc1
inactive: outcome [1] | outcome [4] | outcome [6] | outcome [3] | outcome [5]

C[C@@H]1CN([C@H](C)CO)C(=O)c2cc(NC(=O)Nc3ccccc3)ccc2O[C@@H](C)CCCCO[C@H]1CN(C)Cc1ccc(C(F)(F)F)cc1
inactive: outcome [1] | outcome [4] | outcome [2] | outcome [5] | outcome [8]

C[C@@H]1CCCCO[C@H](CN(C)Cc2ccc(C(F)(F)F)cc2)[C@@H](C)CN([C@@H](C)CO)C(=O)c2cc(NC(=O)Cc3ccccc3)ccc2O1
inactive: outcome [1] | outcome [4] | outcome [2] | outcome [3] | outcome [5] | outcome [8]

COc1ccccc1C#Cc1ccc2c(c1)O[C@@H](CN(C)Cc1ccncc1)[C@H](C)CN([C@@H](C)CO)S2(=O)=O
inactive: outcome [1] | outcome [4] | outcome [6] | max activity [7] 20.3% [at 8 µM, stronger effect = lower value] | outcome [3] | outcome [5]

C[C@@H]1CN([C@@H](C)CO)S(=O)(=O)c2ccc(C#Cc3ccncc3)cc2O[C@H]1CN(C)C(=O)Nc1ccc2c(c1)OCO2
inactive: outcome [1] | outcome [4] | outcome [2] | outcome [6] | outcome [8]

Cc1cccc(-c2ccc(C3[C@@H]4CN(C(=O)Nc5ccc(C(F)(F)F)cc5)C[C@H]3N4)cc2)c1 (some centres not stated)
inactive: outcome [1] | outcome [4] | outcome [5]

C[C@@H]1CCCCO[C@H](CN(C)Cc2ccc(C(F)(F)F)cc2)[C@@H](C)CN([C@@H](C)CO)C(=O)c2cc(NC(=O)Nc3ccc(F)cc3)ccc2O1
inactive: outcome [1] | outcome [2] | outcome [3]

COc1ccc(S(=O)(=O)Nc2ccc3c(c2)C(=O)N([C@@H](C)CO)C[C@H](C)[C@@H](CN(C)C(=O)Nc2ccc(F)cc2)OCCCC[C@H](C)O3)cc1
inactive: outcome [1] | outcome [4] | outcome [6] | max activity [7] -15.3% | outcome [3] | outcome [5] | outcome [8]

COC(=O)Cc1[nH]n(-c2nc3ccccc3s2)c(=O)c1C(C)=Nc1ccc(OC)cc1
inactive: AC35 [9]

C[C@@H]1CCCCO[C@H](CN(C)C(=O)Nc2cccc3ccccc23)[C@H](C)CN([C@@H](C)CO)C(=O)c2cc(NS(=O)(=O)c3ccc(Cl)cc3)ccc2O1
inactive: outcome [1] | outcome [4] | outcome [3] | outcome [5]

CCCC#Cc1ccc([C@@H]2[C@@H](C#N)N(C(=O)C3CCCCC3)[C@H]2CO)cc1
inactive: outcome [1] | outcome [4] | outcome [6] | outcome [3] | outcome [5]

C[C@@H]1CCCCO[C@H](CN(C)Cc2ccc(Cl)c(Cl)c2)[C@@H](C)CN([C@@H](C)CO)C(=O)c2cc(NC(=O)Nc3ccccc3)ccc2O1
inactive: outcome [1] | outcome [2] | outcome [6] | max activity [7] 15.8% [at 0.26 µM, stronger effect = lower value] | outcome [3] | outcome [5] | outcome [8]

O=C(Nc1ccc(F)cc1)N1CC(=O)N2[C@@H](CO)[C@H](c3ccc(-c4ccc(F)cc4)cc3)[C@@H]2C1
inactive: outcome [1] | outcome [2] | outcome [6] | outcome [5]

C[C@@H]1CN([C@H](C)CO)C(=O)c2cc(NC(=O)Nc3ccccc3)ccc2O[C@@H](C)CCCCO[C@@H]1CN(C)Cc1ccc(Cl)c(Cl)c1
inactive: outcome [1] | outcome [6]

C[C@H]1CN([C@@H](C)CO)C(=O)Cc2cc(NC(=O)NC3CCCCC3)ccc2O[C@@H]1CN(C)Cc1ccc(-c2ccccc2)cc1
inactive: outcome [1] | outcome [4] | outcome [6] | max activity [7] 18.6% [at 1 µM, stronger effect = lower value] | outcome [3] | outcome [5] | outcome [8]

CC(=O)Nc1ccc(S(=O)(=O)Nc2ccc(N3CCCCC3)cc2)cc1
inactive: AC35 [9]

C[C@H](CO)N1C[C@H](C)[C@@H](CN(C)S(=O)(=O)c2ccc(-c3ccccc3)cc2)OCc2cn(nn2)CCCC1=O
inactive: outcome [1] | outcome [4] | outcome [6] | max activity [7] -33.1% | outcome [3] | outcome [5] | outcome [8]

N#C[C@@H]1[C@H](c2ccc(C#Cc3cccc(F)c3)cc2)[C@@H](CO)N1C(=O)C1CCCC1
inactive: outcome [10]

N#Cc1ccc(-c2ccc(C3[C@@H]4CN(C(=O)C5CC5)C[C@H]3N4)cc2)cc1 (some centres not stated)
inactive: outcome [4] | outcome [2]

O=C(Nc1ccc(Cl)c(Cl)c1)N[C@@H]1CC[C@H](CCn2cc(C3CCCCC3)nn2)O[C@H]1CO
inactive: outcome [4] | outcome [2] | outcome [6] | max activity [7] -6.27% [at 16 µM, stronger effect = lower value] | outcome [3] | outcome [5] | outcome [8]

CC(=O)[C@@]1(O)Cc2c(O)c3c(c(O)c2[C@H](O[C@H]2C[C@H](N)[C@H](O)[C@H](C)O2)C1)C(=O)c1ccccc1C3=O
inactive: outcome [4] | outcome [2]

C[C@@H]1CCCCO[C@@H](CN(C)Cc2ccc(C(F)(F)F)cc2)[C@@H](C)CN([C@@H](C)CO)C(=O)c2cc(NS(=O)(=O)c3ccc(F)cc3)ccc2O1
inactive: outcome [4] | outcome [2] | outcome [6] | max activity [7] -6.83% [at 16 µM, stronger effect = lower value] | outcome [3] | outcome [5] | outcome [8]

C[C@H](CO)N1C[C@H](C)[C@H](CN(C)S(=O)(=O)c2ccc(Cl)cc2)OCCCC[C@H](C)Oc2ccc(NS(=O)(=O)c3ccc(F)cc3)cc2C1=O
inactive: outcome [4] | outcome [2] | outcome [6] | max activity [7] 20.8% | outcome [3] | outcome [8]

C[C@H](CO)N1C[C@H](C)[C@@H](CN(C)S(=O)(=O)c2ccc(Cl)cc2)OCCCC[C@H](C)Oc2ccc(NS(=O)(=O)c3ccc(Cl)cc3)cc2C1=O
inactive: outcome [4] | outcome [2] | outcome [6] | max activity [7] -14.4% [at 8 µM, stronger effect = lower value] | outcome [3] | outcome [5] | outcome [8]

CCOC(=O)Nc1ccc2c(c1)N(C(=O)CCN(CC)CC)c1ccccc1S2=O (configuration not stated)
inactive: outcome [4] | outcome [2]

COc1ccc(NC(=O)Nc2ccc3c(c2)CC(=O)N([C@H](C)CO)C[C@@H](C)[C@@H](CN(C)Cc2ccc(Oc4ccccc4)cc2)O3)cc1
inactive: outcome [4] | outcome [2] | outcome [6] | max activity [7] -8.95% [at 16 µM, stronger effect = lower value] | outcome [3] | outcome [5] | outcome [8]

COc1cccc(S(=O)(=O)N2CC[C@H]3[C@@H](CO)N(C)c4ccc(C#Cc5ccc(F)cc5)cc4[C@H]32)c1
inactive: outcome [4] | outcome [2] | outcome [6] | max activity [7] -17.2% | outcome [3] | outcome [5] | outcome [8]
